Records with an inconclusive call do not appear. Entries that show only a call come without a potency. Calls of active or inactive are those of the source. Calls follow the shape of the full dose curve.
assay: A qHTS for Small Molecule Inhibitors of Shiga Toxin (Confirmatory); conditions: Cell-based Shiga toxin protection reporter assay; series mostly up to 38.3 µM; also: nearly all actives have a fitted effect of over 75% in size
Potency is read from the fitted curve at half-maximal effect.

Compound	Potency
CCOC(=O)C1(CCCc2ccccc2)CCN(C(=O)CCn2cncn2)CC1	inactive
O=C(/C=C/C#Cc1cccc(NS(=O)(=O)c2ccccc2)c1)NO	11.3 µM (active)
CCN1CCN(Cc2c(O)ccc3c(=O)c(-c4ccc(OC)c(OC)c4)c(C(F)(F)F)oc23)CC1	inactive
Cc1cccc(C(=O)Nc2nnc(SCC(=O)NC3CC3)s2)c1	4.49 µM (active)
COc1ccc(C2C(C#N)=C(C)NC3=C2C(=O)CC(C)(C)C3)c(OC)c1 (configuration not stated)	inactive
COC(=O)c1c(NC(=O)c2ccn(C)n2)sc2c1CCC2	2.83 µM (active)
COc1ccccc1CNC(=O)Cn1cc([N+](=O)[O-])ccc1=O	inactive
COc1ccc(/C=C/c2nnc(NC(=O)CSc3ccc(Cl)cc3)s2)cc1	11.3 µM (active)
O=C(COc1ncnc2ccccc12)NCCC1=CCCCC1	inactive
CCCCc1ccc(NS(=O)(=O)N(C)C)cc1	inactive
CC1=C(C)C(OCCBr)N(c2cc(O)c(Cl)cc2F)C1=O (configuration not stated)	inactive
CCC(C)C1C(C#N)=C(N)OC2=C1C(=O)CC(C)(C)C2 (configuration not stated)	inactive
Cc1cccc(NC(=O)C2CCCC2)c1	0.0252 µM (active)
COc1cccc(/C=C/C(=O)c2cccc([N+](=O)[O-])c2)c1OC	inactive
CC(=O)N[C@@H](Cc1c[nH]c2ccccc12)C(=O)OCC(=O)Nc1ccc(Cl)c(S(=O)(=O)N(C)C)c1	inactive
Cc1cc(N2CCCCCC2)nc(-c2ccccc2O)n1	17.9 µM (active)
O=C(CCN1C(=O)c2cccc3cccc(c23)C1=O)NC1CCS(=O)(=O)C1 (configuration not stated)	inactive
O=C(Cc1cccs1)Nc1nc(-c2ccc(F)c(F)c2)cs1	6.34 µM (active)
Cc1nn(C2CCCCC2)c(N)c1-c1ccccc1	inactive

Compound	Potency
CSc1nc(C)c2cc(C)oc2n1	inactive
COc1ccccc1C(=O)Nc1ccc(N2CCN(C(C)=O)CC2)cc1	inactive
CC(OC(=O)c1ccc2c(=O)n3c(nc2c1)CCC3)C(N)=O (configuration not stated)	inactive
Cc1cccc(Cn2cc(SCC(=O)Nc3nccs3)c3ccccc32)c1	8.95 µM (active)
COc1ccc(-c2cc(-c3ccccc3O)[nH]n2)cc1OC	2.25 µM (active)
Cc1nonc1OCCCNc1ccc([N+](=O)[O-])cc1Cl	12.6 µM (active)
NNC(=O)c1ccc(NS(=O)(=O)c2ccc(Br)cc2)cc1	inactive
COc1ccc(CNC(=O)C(OC(=O)c2ccco2)c2ccccc2F)cc1 (configuration not stated)	inactive
O=S(=O)(c1ccsc1)N1CC=C(c2ccccc2)CC1	2.83 µM (active)
Cn1c(=O)c2ncn(CC(=O)NCCOc3ccccc3)c2n(C)c1=O	inactive
Cc1ccc(NC(=O)c2cc(S(=O)(=O)N3CCCCC3)ccc2N2CCOCC2)cc1F	0.04 µM (active)
COc1ccc(C(=O)Nc2ccccc2C(=O)NCc2ccco2)cc1	5.65 µM (active)
O=C(NCC1CCCO1)Nc1ccc2c(c1)OCO2 (configuration not stated)	22.5 µM (active)
Cc1cc(OCC(=O)NCc2ccccn2)cc(C)c1Br	inactive
COc1ccc(OCc2cccc(C(=O)O)c2)cc1	0.0356 µM (active)
Cc1ccc(NC(=S)c2nc3ccccc3s2)cc1	0.895 µM (active)
C/C1=C\[C@@H](O)C(C(C)C)C(OC(=O)c2ccc(O)cc2)C/C(C)=C/CC1 (some centres not stated)	17.9 µM (active)
CC(C)(C)C1CCC(C(=O)OCC(=O)c2ccc[nH]2)CC1 (configuration not stated)	2.52 µM (active)
